Experimental data from PubChem BioAssay (NCI).
About 79,000 compounds went through this panel and 15% of them were active in at least one assay; those are over-represented in the sample as a whole. The source made the active and inactive calls. No stated cut-off is given here; in the data, active means growth inhibition above about 70%; inactive means the rest.

Experiment: NCI Yeast Anticancer Drug Screen. Data for the mgt1 strain (AID 153)
Details: S. cerevisiae mgt1 mutant growth inhibition, stronger effect = higher value
Protocol: Growth inhibition of yeast strains with defined genetic alterations is measured as a screen for potential anti-cancer activity. Selected strains with alterations in DNA damage repair or cell cycle control were exposed to compounds and growth inhibition was measured relative to vehicle treated controls. The strain used in this assay is mgt1

Measured: growth inhibition

c1ccc2cc3n[se]nc3cc2c1
active: at 100.0 µM 94%
inactive: at 1.2 µM 6% | at 3.7 µM 7% | at 11.0 µM 5% | at 33.0 µM 27%

[N-]=[N+]=C1C(Cl)=C(Cl)C(Cl)=C1Cl
active: at 33.0 µM 95% | at 100.0 µM 99%
inactive: at 1.2 µM -1% | at 3.7 µM -1% | at 11.0 µM 46%

CC(=O)O/C(=C1\C[C@H]2[C@@H]3CC=C4C[C@@H](OC(C)=O)CC[C@]4(C)[C@H]3CC[C@]2(C)C1=O)C(F)(F)F
inactive: at 1.2 µM 1% | at 3.7 µM 0% | at 11.0 µM 1% | at 33.0 µM 1% | at 100.0 µM 3%

O=C(O)CCCc1cc(I)c(N(CCCl)CCCl)c(I)c1
inactive: at 1.2 µM -20% | at 3.7 µM -42% | at 11.0 µM -42%
active: at 33.0 µM 80% | at 100.0 µM 97%

N#Cc1cc(N(CCCl)CCCl)c([N+](=O)[O-])cc1[N+](=O)[O-]
active: at 100.0 µM 87%
inactive: at 1.2 µM -2% | at 3.7 µM -8% | at 11.0 µM -4% | at 33.0 µM 28%

NCCc1ccc(OCc2ccccc2)c(OCc2ccccc2)c1
inactive: at 1.2 µM 2% | at 3.7 µM 13% | at 11.0 µM 56%
active: at 33.0 µM 97% | at 100.0 µM 98%

O=C1OC2C(O1)C1(Cl)C(Cl)=C(Cl)C2(Cl)C1(Cl)Cl (stereo not given)
inactive: at 1.2 µM -4% | at 3.7 µM -3% | at 11.0 µM -3% | at 33.0 µM -6% | at 100.0 µM -3%

CC[C@@]1(O)C(=O)OCc2c1cc1n(c2=O)Cc2cc3c(NC(=O)CN)cccc3nc2-1
inactive: at 1.2 µM -3% | at 3.7 µM 1% | at 11.0 µM 0% | at 33.0 µM -1% | at 100.0 µM -3%
